Activity calls are given as the source filed them.
system: not listed separately; test: Plasmodium falciparum growth inhibition, primary screen, strain 3D7, DAPI fluorescence, 100 nL (AID 1184);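 also: parasites grown inside human red blood cells in medium with human serum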; details: P. falciparum 3D7 growth, 3 d, higher = more signal

Structure (SMILES) | z-score
CO[C@H]1O[C@H](CO)[C@@H](OC(=O)Nc2ccccc2)[C@H](OC(=O)c2cc3ccccc3[nH]2)[C@H]1OC(=O)c1cc2ccccc2[nH]1 | -1.83
CCCCC(CC)C(O)C1C=CC2C(=O)N(C)C(=O)C2N1Nc1ccccc1 (stereo not drawn) | 0.537
CCC#CCN(Cc1ccccc1Br)[C@H](/C=C/C1CC1)[C@@H](O)Cc1ccccc1 | -3.17
O=C1N(Cc2ccccc2)c2ccccc2C[C@]12N=C(c1ccc(OCCCO)cc1)O[C@@H]2c1ccccc1 | -2.37
Cn1cccc1C(O)C1C=CC2C(=O)N(c3ccccc3)C(=O)C2N1Nc1ccccc1 (stereo not drawn) | -0.255
C=CCC(OC(C)=O)[C@@H]1[C@@H](N(Cc2ccc(-c3cccc(C(F)(F)F)c3)o2)C(=O)c2ccc(-c3ccccc3)cc2)c2cc(OCCCO)ccc2N1C(=O)Cc1ccc2ccccc2c1 (stereo partly drawn) | -0.694
CCOC(=O)C1=C[C@@H](c2ccccc2)N(S(=O)(=O)c2ccc(C)cc2)[C@H]1c1ccc(OC)cc1 | -1.84

molecular target: Homeobox protein Hox-A13 (Mus musculus) (UniProt Q62424); test: inhibitors of HoxA13-DNA binding, primary screen, biochemical, fluorescence polarization, labeled oligonucleotide (AID 1185); details: 15 min, higher = more signal, called active from +8 up or from −8 down
Sequence (Q62424 whole entry, looked up): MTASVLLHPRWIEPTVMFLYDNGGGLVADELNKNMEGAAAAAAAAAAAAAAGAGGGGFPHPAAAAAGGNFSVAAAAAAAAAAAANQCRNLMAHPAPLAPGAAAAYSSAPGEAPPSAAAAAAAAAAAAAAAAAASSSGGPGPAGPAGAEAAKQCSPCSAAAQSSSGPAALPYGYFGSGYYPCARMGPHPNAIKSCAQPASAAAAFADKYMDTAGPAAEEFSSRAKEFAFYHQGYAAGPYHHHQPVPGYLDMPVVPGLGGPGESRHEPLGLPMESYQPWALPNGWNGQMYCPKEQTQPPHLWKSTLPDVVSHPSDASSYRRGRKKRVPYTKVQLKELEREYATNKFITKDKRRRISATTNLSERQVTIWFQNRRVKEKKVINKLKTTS

Structure (SMILES) | z-score
COC(=O)[C@@H]1N=C(c2ccc(OCCCO)cc2)O[C@@H]1c1ccccc1 | -4.34 (inactive)
COCCOC(=O)N1C(=O)[C@@]2(c3ccccc31)[C@H](c1ccc(O)cc1)N1[C@H](c3ccccc3)[C@H](c3ccccc3)OC(=O)[C@H]1[C@@H]2C(=O)N1CCN(c2ncccn2)CC1 | -2.14 (inactive)
CC(C)[Si]1(C(C)C)OCc2cc(-c3ccc(-c4ccc(Cl)c(Cl)c4)o3)nc(-c3ccccc3)c21 | -2.02 (inactive)
[N-]=[N+]=Nc1ccccc1[C@H]1OC(c2ccc(OCCCO)cc2)=N[C@@]1(Cc1ccccc1)C(=O)NCCN1CCOCC1 | -2.71 (inactive)
CC(C)[Si]1(C(C)C)OCc2cc(C3CC3)nc(-c3ccc(Oc4ccccc4)cc3)c21 | -2.85 (inactive)
[N-]=[N+]=Nc1ccccc1[C@@H]1OC(c2ccc(OCCCO)cc2)=N[C@]1(Cc1ccccc1)C(=O)O | -4.29 (inactive)
CO[C@H]1O[C@H](CO)[C@@H](OC(=O)Nc2ccc(Br)cc2)[C@@H]2OC(=O)[C@@H](Cc3ccccc3)C/C=C/C[C@H](Cc3ccccc3)C(=O)O[C@@H]12 | -1.27 (inactive)
CS(=O)(=O)CCOC(=O)C1=CC(c2ccc(CO)cc2)=CC(C2CC2)N(Cc2sc3ccccc3c2Cl)C=C1C(=O)OCCS(C)(=O)=O (stereo not drawn) | 0.0711 (inactive)
COC(=O)[C@@]1(Cc2ccccc2)[C@H]2c3cc(C(=O)N(C)C)n(Cc4ccc(C)o4)c3C[C@H]2CN1C(=O)c1ccccc1 | 0.0385 (inactive)
CCCC[C@@H](O)C1=C(COC)C[C@H]2C(=O)N(Cc3ccccc3)C(=O)[C@H]2[C@H]1CO | -4.13 (inactive)
NC(=O)[C@H]1[C@@H]2C(=O)O[C@@H](c3ccccc3)[C@@H](c3ccccc3)N2[C@@H](c2ccc(OCCO)cc2)[C@]12C(=O)Nc1ccc(C#CCCO)cc12 | -4.68 (inactive)
CCCCC[C@H]1OC[C@@]23C=C(Br)[C@@H](CC12)[C@@]1(CO1)C3=O (stereo partly drawn) | -2.47 (inactive)
C=C(C(=O)CC[C@H](OC(=O)c1ccccc1-c1ccccc1C(=O)O)c1cccc(OCCO)c1)C(C)C | -5.93 (inactive)
C=CCNC(=O)[C@@H]1[C@H]2C(=O)O[C@H](c3ccccc3)[C@H](c3ccccc3)N2[C@H](c2ccc(OCCO)cc2)[C@@]12C(=O)N(C(=O)OCCOC)c1ccc(C#Cc3ccc(OC)cc3)cc12 | -0.573 (inactive)
NCCCCCCNC(=O)[C@@H]1C[C@@H]2C(=O)N[C@@H](CCCCN)C(=O)N2[C@@H]1c1ccc(O)cc1 | -1.72 (inactive)
COc1cc2c(cc1O)C=[N+](Cc1sc3ccccc3c1Cl)CC2 | -5.22 (inactive)
CC(C)N1C(=O)c2ccccc2[C@@H](C(=O)NCCN2CCOCC2)[C@@H]1c1ccc(CO)cc1 | -4.17 (inactive)
COCCOC(=O)N1C(=O)[C@@]2(c3cc(C#CCCO)ccc31)[C@H](c1ccc(OCCO)cc1)N1[C@H](c3ccccc3)[C@H](c3ccccc3)OC(=O)[C@H]1[C@@H]2C(=O)Nc1nc2ccccc2s1 | 0.838 (inactive)
CCCCN1CC=CC23O[C@@H]4/C=C\CCCOC(=O)C4[C@H]2C(=O)N(CCO)[C@@H]3C1=O (stereo partly drawn) | -5.46 (inactive)
Oc1ccc2cc[n+](Cc3cc4c(cc3Br)OCO4)cc2c1 | -8.63 (active)
CCOC(=O)C[C@H]1[C@H](OC(=O)c2ccc(C(=O)c3ccccc3)cc2)[C@@H](NC(=O)CC(C)C)c2cc(OCCCO)ccc2N1C(=O)c1ccccc1 | -3.51 (inactive)
